Growth inhibition, inhibition and outcome data for 19 compounds are collected here from PubChem BioAssay.

Values without a mark were called inactive. For some assays here: Potency and affinity values are given separately. The source made the active and inactive calls. Unless noted, the rule behind the calls is not given here.

The nature of experiment [1]: antimalarial activity against Dd2 strain (AID 2302;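 active = growth inhibition above 50% at the single 2 µM test dose, taken to imply half-maximal potency below 2 µM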;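 note: 0% = DMSO untreated growth and 100% = chloroquine plus artemisinin killed control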). The note with it: P. falciparum Dd2 in RBCs, LDH growth readout, 72 h; at 2 µM; stronger effect = higher value.
A short description of experiment [2]: HepG2 cytotoxicity, primary screen, cytotoxicity control for P. falciparum antimalarial project, cell-based, ATP luminescence (AID 2303;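 active = inhibition above 50%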;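 note: 0% = DMSO wells and 100% = digitonin-killed cells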). The note with it: HepG2 viability, 24-48 h, at 10 µM, stronger effect = higher value.
Experiment [3] has as its target L-lactate dehydrogenase (Plasmodium falciparum (isolate CDC / Honduras)) (UniProt Q27743). The experiment can be described thus: PfLDH activity inhibition – cell lysate, 3D7 strain, counter-screen for P. falciparum growth inhibition project (AID 2304).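 Note: 0% = vehicle and 100% = reference inhibitor.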 The note with it: P. falciparum 3D7 crude extract, LDH APAD/NBT absorbance; at 2 µM; stronger effect = higher value.
Experiment [4] is described as follows: inhibition of 3D7 malaria parasite growth – strain 3D7 (AID 2306).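 Note: 0% = DMSO wells and 100% = chloroquine plus artemisinin control wells.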 The note with it: P. falciparum 3D7 erythrocytic growth, LDH absorbance, 72 h; at 2 µM; stronger effect = higher value.
Experiment [5] has as its target Calcium-dependent protein kinase 1 (Plasmodium falciparum (isolate 3D7)) (UniProt P62344). The experiment is described as follows: PfCDPK1 kinase inhibitors, biochemical, TCAMS library (AID 1159585; cut-off not given, nearly all actives have IC50 up to about 0.98 µM;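 note: inhibitors leave more ATP so luminescence rises with inhibition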). The note with it: recombinant PfCDPK1, Kinase-Glo ATP depletion luminescence. A general note: Kinase-Glo reads ATP consumption through a luciferase reaction.
Experiment [6] concerns the target Plasmodium falciparum protein kinase 6 (PK6, PF3D7_1337100) (UniProt Q8IDW1). The experiment is described as follows: PfPK6 kinase inhibitors, biochemical, TCAMS library (AID 1159586). The note with it: recombinant PfPK6, Kinase-Glo ATP depletion luminescence.
Experiment [7] concerns the target Protein kinase 7 (PK7), Plasmodium falciparum 3D7 (PF3D7_0213400) (UniProt Q7YTF7). The experiment is described as follows: inhibition of Plasmodium PK7 catalytic activity – biochemical, TCAMS antimalarial set, Kinase-Glo luminescence (AID 1159587). The note with it: recombinant PfPK7, Kinase-Glo ATP depletion luminescence.
Experiment [8] has as its target Calcium-dependent protein kinase 4 (Plasmodium falciparum (isolate 3D7)) (UniProt Q8IBS5). The experiment can be described thus: PfCDPK4 kinase inhibitors, biochemical, TCAMS library (AID 1159588; cut-off not given, nearly all actives have IC50 up to about 0.91 µM). The note with it: recombinant PfCDPK4, Kinase-Glo ATP depletion luminescence.

Sequence of Calcium-dependent protein kinase 4 (Plasmodium falciparum (isolate 3D7)) (Q8IBS5 whole entry, looked up): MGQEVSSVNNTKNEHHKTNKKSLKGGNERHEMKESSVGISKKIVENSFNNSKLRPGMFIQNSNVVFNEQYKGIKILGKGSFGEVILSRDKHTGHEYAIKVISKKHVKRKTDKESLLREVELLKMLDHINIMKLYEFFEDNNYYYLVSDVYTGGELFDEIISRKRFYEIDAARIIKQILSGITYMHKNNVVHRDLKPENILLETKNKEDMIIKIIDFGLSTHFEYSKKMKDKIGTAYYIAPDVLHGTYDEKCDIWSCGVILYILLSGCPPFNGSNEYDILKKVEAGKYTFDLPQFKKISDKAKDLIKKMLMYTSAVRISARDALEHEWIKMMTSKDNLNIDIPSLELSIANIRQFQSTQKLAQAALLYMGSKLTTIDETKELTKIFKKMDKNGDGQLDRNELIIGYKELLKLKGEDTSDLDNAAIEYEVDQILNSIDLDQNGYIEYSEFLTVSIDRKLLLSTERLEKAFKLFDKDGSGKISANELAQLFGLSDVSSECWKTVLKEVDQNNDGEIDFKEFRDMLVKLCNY
Sequence of L-lactate dehydrogenase (Plasmodium falciparum (isolate CDC / Honduras)) (Q27743 whole entry, looked up): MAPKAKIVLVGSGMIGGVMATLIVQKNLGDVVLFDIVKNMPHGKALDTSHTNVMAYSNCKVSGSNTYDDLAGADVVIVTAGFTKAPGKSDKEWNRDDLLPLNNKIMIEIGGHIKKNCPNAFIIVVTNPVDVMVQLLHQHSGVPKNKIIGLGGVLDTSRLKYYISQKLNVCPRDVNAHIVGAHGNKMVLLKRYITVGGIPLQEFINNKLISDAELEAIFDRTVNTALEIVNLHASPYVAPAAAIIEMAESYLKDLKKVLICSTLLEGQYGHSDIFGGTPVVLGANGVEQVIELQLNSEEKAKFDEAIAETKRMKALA
Sequence of Protein kinase 7 (PK7), Plasmodium falciparum 3D7 (PF3D7_0213400) (Q7YTF7 1-343): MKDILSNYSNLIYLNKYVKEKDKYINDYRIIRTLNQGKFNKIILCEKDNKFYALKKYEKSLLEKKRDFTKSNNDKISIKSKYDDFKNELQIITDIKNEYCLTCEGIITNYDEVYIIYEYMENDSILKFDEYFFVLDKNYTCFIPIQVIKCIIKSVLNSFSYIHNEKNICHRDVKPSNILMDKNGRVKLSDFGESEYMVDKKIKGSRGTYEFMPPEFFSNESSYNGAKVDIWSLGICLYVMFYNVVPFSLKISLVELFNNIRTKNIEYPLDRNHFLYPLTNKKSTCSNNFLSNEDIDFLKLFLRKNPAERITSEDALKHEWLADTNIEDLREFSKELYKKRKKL
Sequence of Plasmodium falciparum protein kinase 6 (PK6, PF3D7_1337100) (Q8IDW1 1-305): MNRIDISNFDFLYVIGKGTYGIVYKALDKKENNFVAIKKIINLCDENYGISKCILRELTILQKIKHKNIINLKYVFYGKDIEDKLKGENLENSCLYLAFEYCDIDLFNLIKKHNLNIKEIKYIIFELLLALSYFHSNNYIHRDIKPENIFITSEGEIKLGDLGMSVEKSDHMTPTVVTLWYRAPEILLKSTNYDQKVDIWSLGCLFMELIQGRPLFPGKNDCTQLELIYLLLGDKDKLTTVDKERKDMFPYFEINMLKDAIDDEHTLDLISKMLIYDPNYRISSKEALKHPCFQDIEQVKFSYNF
Sequence of Calcium-dependent protein kinase 1 (Plasmodium falciparum (isolate 3D7)) (P62344 whole entry, looked up): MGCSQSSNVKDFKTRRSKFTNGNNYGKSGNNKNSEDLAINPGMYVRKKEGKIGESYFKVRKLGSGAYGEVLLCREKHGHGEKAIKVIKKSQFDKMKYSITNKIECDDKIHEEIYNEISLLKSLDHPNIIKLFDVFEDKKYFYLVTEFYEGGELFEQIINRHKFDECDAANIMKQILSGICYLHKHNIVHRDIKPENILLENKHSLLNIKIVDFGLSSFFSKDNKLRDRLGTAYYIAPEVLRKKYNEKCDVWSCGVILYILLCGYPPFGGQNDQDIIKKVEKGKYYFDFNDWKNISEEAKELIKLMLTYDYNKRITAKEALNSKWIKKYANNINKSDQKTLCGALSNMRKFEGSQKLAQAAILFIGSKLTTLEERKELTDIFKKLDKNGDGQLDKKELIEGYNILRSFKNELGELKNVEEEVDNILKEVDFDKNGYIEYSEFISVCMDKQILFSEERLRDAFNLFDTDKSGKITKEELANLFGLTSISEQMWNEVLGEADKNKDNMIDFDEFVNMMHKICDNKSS

As to `CC(=O)Nc1ccc(S(=O)(=O)N2CCN(c3nc(NC4CCCC4)c4ccccc4n3)CC2)cc1`, the growth inhibition was 2% in experiment [1] and 88% (active) in experiment [4]. For the same compound, the inhibition was 7% in experiment [2] and 1% in experiment [3]. The outcome in experiment [5], in experiment [6], in experiment [7] and in experiment [8] was inactive.

With `CC(C)[C@H](NCC(=O)c1ccccc1)C(=O)O`, the growth inhibition was 0% in experiment [1] and 99% (active) in experiment [4]. Moreover, the values for the inhibition in experiment [2] and in experiment [3] were 6% and -3%, respectively. For the same compound, the outcome in experiment [5], in experiment [6], in experiment [7] and in experiment [8] was inactive.

Turning to `O=C(Nc1cccc(-c2cccc(-c3nc4ccc(F)cc4[nH]3)c2)c1)Nc1ccc2c(c1)OCO2`, the values for the growth inhibition in experiment [1] and in experiment [4] were 49% and 101% (active), respectively. For the same compound, the inhibition in experiment [2] was 30%; in experiment [3], -4%. Besides, the outcome in experiment [5], in experiment [6], in experiment [7] and in experiment [8] was inactive.

Turning to `COC(=O)C(=C(C)C)N1C(=O)[C@@H](NC(=O)OCc2ccccc2)[C@H]1SS[C@@H]1[C@H](NC(=O)OCc2ccccc2)C(=O)N1C(C(=O)OC)=C(C)C`, the results for the growth inhibition in experiment [1] and in experiment [4] were 96% (active) and 97% (active), respectively. The values for the inhibition in experiment [2] and in experiment [3] were 18% and -5%, respectively. Moreover, the result in experiment [5], in experiment [6], in experiment [7] and in experiment [8] was inactive.

Consider `CCOC(=O)CNC(=O)c1cc(=O)c2ccccc2o1`, for which the growth inhibition in experiment [1] is -4%; in experiment [4], 99% (active). The inhibition in experiment [2] was 22%; in experiment [3] it was -4%. Further, the outcome in experiment [5], in experiment [6], in experiment [7] and in experiment [8] was inactive.

For `c1ccc(-c2nnc(-c3ccccn3)nc2NC2CCCCC2)cc1`, the growth inhibition was 80% (active) in experiment [1] and 97% (active) in experiment [4]. The inhibition was 74% (active) in experiment [2] and 6% in experiment [3]. The outcome in experiment [5], in experiment [6], in experiment [7] and in experiment [8] was inactive.

In the case of `c1nc2nc3c(c(Nc4ccc5c(c4)CCC5)n2n1)CCC3`, the results for the growth inhibition in experiment [1] and in experiment [4] were 70% (active) and 87% (active), respectively. Also, the inhibition in experiment [2] is -1%; in experiment [3] it was -5%. Further, the result in experiment [5], in experiment [6], in experiment [7] and in experiment [8] was inactive.

As to `COc1cc2c(cc1OCCN1CCC(N3CCCCC3)CC1)N(C(=O)/C=C/c1ccccc1Cl)CC2`, the growth inhibition was 41% in experiment [1] and 102% (active) in experiment [4]. Further, the inhibition is 36% in experiment [2] and -1% in experiment [3]. For the same compound, the result in experiment [5], in experiment [6], in experiment [7] and in experiment [8] was inactive.

For `COc1ccc2nccc([C@@H](O)CN3CCC(NCc4cc5cc([N+](=O)[O-])ccc5[nH]4)CC3)c2c1`, the growth inhibition is 57% (active) in experiment [1] and 99% (active) in experiment [4]. For the same compound, the inhibition was 29% in experiment [2] and 4% in experiment [3]. Further, the result in experiment [5], in experiment [6], in experiment [7] and in experiment [8] was inactive.

On to `Cc1cccc2[nH]c(-c3cccc(-c4cccc(C(=O)N5CCCCC5CN5CCC(O)C5)c4)c3)nc12` (configuration not stated), for which the growth inhibition in experiment [1] was 71% (active); in experiment [4], 89% (active). Besides, the values for the inhibition in experiment [2] and in experiment [3] were 19% and -5%, respectively. For the same compound, the result in experiment [5], in experiment [6], in experiment [7] and in experiment [8] was inactive.

Consider `CC(CNc1nc(NCC(c2ccccc2)c2ccccc2)c2[nH]cnc2n1)c1ccccc1` (configuration not stated), for which the growth inhibition in experiment [1] was 24%; in experiment [4] it was 93% (active). Besides, the results for the inhibition in experiment [2] and in experiment [3] were 5% and -8%, respectively. Further, the outcome in experiment [5], in experiment [6], in experiment [7] and in experiment [8] was inactive.

In the case of `CN(C)Cc1ccc2cc(NC(=O)c3ccc(-c4ccc(Cl)cc4)cc3)ccc2n1`, the values for the growth inhibition in experiment [1] and in experiment [4] were 30% and 86% (active), respectively. Besides, the inhibition in experiment [2] is 60% (active); in experiment [3], -1%. Besides, the outcome in experiment [5], in experiment [6], in experiment [7] and in experiment [8] was inactive.

As for `COc1cc(Cc2cnc(N)nc2N)cc(CC(C)O)c1O` (configuration not stated), the figures for the growth inhibition in experiment [1] and in experiment [4] were 2% and 93% (active), respectively. The inhibition in experiment [2] and in experiment [3] was -2% in each case. The result in experiment [5], in experiment [6], in experiment [7] and in experiment [8] was inactive.

With `Cc1cc2nc(-c3cc(-c4cccc(NS(C)(=O)=O)c4)cnc3N)[nH]c2cc1C`, the growth inhibition was 32% in experiment [1] and 102% (active) in experiment [4]. The inhibition is 43% in experiment [2] and -2% in experiment [3]. For the same compound, the result in experiment [5], in experiment [6], in experiment [7] and in experiment [8] was inactive.

As for `CCCN(CCCCCCNCCc1ccc(Cl)cc1)CCc1ccc(O)c(O)c1`, the growth inhibition is 11% in experiment [1] and 91% (active) in experiment [4]. Also, the inhibition is 26% in experiment [2] and -3% in experiment [3]. For the same compound, the result in experiment [5], in experiment [6], in experiment [7] and in experiment [8] was inactive.

Regarding `CN(C)CCn1c(N)c(-c2nc3ccccc3s2)c2nc(C#N)c(C#N)nc21`, the results for the growth inhibition in experiment [1] and in experiment [4] were 40% and 94% (active), respectively. The values for the inhibition in experiment [2] and in experiment [3] were 4% and -7%, respectively. Further, the outcome in experiment [5], in experiment [6], in experiment [7] and in experiment [8] was inactive.

For the compound `CCN(CCCN1CCCC1)c1cc(C)nc(Nc2ccc(Cl)cc2)n1`, the growth inhibition in experiment [1] is 12%; in experiment [4], 100% (active). Moreover, the inhibition is 5% in experiment [2] and 1% in experiment [3]. Further, the outcome in experiment [5], in experiment [6], in experiment [7] and in experiment [8] was inactive.

Consider `C#CC[C@@H](NC(N)=O)C(=O)O`, for which the results for the growth inhibition in experiment [1] and in experiment [4] were 0% and 97% (active), respectively. In addition, the inhibition is 1% in experiment [2] and -2% in experiment [3]. In addition, the outcome in experiment [5], in experiment [6], in experiment [7] and in experiment [8] was inactive.

Consider `CCCCNC(=O)c1cc(CNC2CCCCC2)ccc1-c1cccc(CNCc2ccc(-c3ccccc3)cc2)c1`, for which the growth inhibition was 85% (active) in experiment [1] and 100% (active) in experiment [4]. For the same compound, the inhibition is 100% (active) in experiment [2] and 0% in experiment [3]. Moreover, the outcome in experiment [5], in experiment [6], in experiment [7] and in experiment [8] was inactive.

As usually defined, the inhibition is the drop in the measured response relative to a control, in per cent.
